# Assay results from PubChem BioAssay (NCI).
# Compounds without any hit were thinned out: in the full panel of roughly 83,000, 20% have a hit.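 Values shown are percent growth following 48 h exposure of cells in 96-well plates to a single concentration of compound; below 10 was considered active.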 A number with no mark means an inactive call. Active and inactive are the calls of the source.
# Experiments:
# Assay in all cases: NCI-60 one-dose screen, 48 h (100 = growth as untreated, 0 = no growth, -100 = all killed)
# T-47D breast = settings: 10 µM
# BT-549 breast = settings: 10 µM
# MDA-MB-435 melanoma = settings: 10 µM
# SW-620 colon = settings: 10 µM
# MCF7 breast = settings: 10 µM unless noted
# HCT-116 colon = settings: 10 µM
# HCC-2998 colon = settings: 10 µM
# KM12 colon = settings: 10 µM
Compound,growth (T-47D breast),growth (BT-549 breast),growth (MDA-MB-435 melanoma),growth (SW-620 colon),growth (MCF7 breast),growth (HCT-116 colon),growth (HCC-2998 colon),growth (KM12 colon)
CCOC(=O)CNN,104%,108%,108%,99.2%,97.9%,107%,106%,101%
CN(C)c1ccc(C(c2ccc(O)cc2)c2ccc(N(C)C)cc2)cc1,59.8%,103%,41.8%,96.5%,78.6%,93.9%,117%,89.5%
O=P(O)(O)OCC(O)CO (stereo not drawn),100%,102%,109%,107%,95.6%,102%,107%,105%
COc1cc2cc(c1Cl)N(C)C(=O)C[C@H](OC(=O)[C@H](C)N(C)C(C)=O)[C@]1(C)O[C@H]1[C@H](C)[C@@H]1C[C@@](O)(NC(=O)O1)[C@H](OC)C=C/C=C(\C)C2,74.6%,-21% (active),-53.3% (active),26.5%,14.2%,-18.6% (active),-32% (active),-42.3% (active)
c1ccc(CN2COc3c(ccc4c3OCN(Cc3ccccc3)C4)C2)cc1,13.1%,12.6%,22.1%,29.8%,28.5%,22%,-14.5% (active),25.3%
O=C(O)C(O)c1ccccc1 (stereo not drawn),95.1%,97.1%,108%,107%,99.1%,96.7%,103%,99.3%
Nc1nc(OCc2ccccc2)c2[nH]cnc2n1,101%,94.4%,99.3%,102%,95.9%,95.4%,104%,112%
O=C(/C=C\c1ccc(O)cc1)c1ccccc1,84.6%,37.4%,95%,101%,80.8%,78.2%,112%,71%
CC(=O)c1ccc(C)c(N)c1,99.8%,94.7%,114%,101%,97.1%,94.2%,108%,97%
COc1cc(-c2ccc(NC(=O)NC3CC3)c(OC)c2)ccc1NC(=O)NC1CC1,82.8%,89.5%,99.4%,66.8%,72.4%,36.9%,68.2%,71.8%
CC1OC(Oc2c(-c3ccc(O)c(O)c3)oc3cc(O)cc(O)c3c2=O)C(O)C(O)C1O (stereo not drawn),105%,109%,111%,99.8%,101%,105%,110%,102%
O=c1c2ccccc2c(Br)c(Br)c2ccccc12,53.5%,82.4%,77.6%,29.8%,101%,17.8%,103%,105%
O=S(=O)(Cc1ccccc1)c1ccccc1,110%,105%,107%,115%,99.5%,103%,105%,110%
CCCC(=O)c1cc(C)ccc1OC,105%,107%,116%,114%,103%,107%,111%,110%
c1cc2cccc3c4cccc5cccc(c(c1)c23)c54,90.2%,104%,111%,108%,84%,103%,96.7%,104%
COc1cc([C@@H]2c3cc4c(cc3[C@H](O)[C@H]3COC(=O)[C@H]23)OCO4)cc(OC)c1OC,65.5%,7.33% (active),-30.3% (active),24.5%,5.76% (active),2.8% (active),-4.87% (active),-4.78% (active)
COC(=O)c1ccc(C(C)C)cc1,82.3%,85.6%,99.8%,113%,93.1%,85.1%,101%,103%
O=C(O)C(Cc1ccccc1)C(=O)O,103%,99.1%,111%,105%,99.8%,96.8%,106%,107%
O=[N+]([O-])c1cccc(C(F)(F)F)c1,105%,103%,107%,92.6%,85.4%,99.1%,103%,119%
C=CCCCCCCCCCOC(C)=O,97.9%,132%,110%,105%,96.2%,110%,98.4%,103%
CC1C(=O)c2ccccc2CC1C(=O)O (stereo not drawn),102%,105%,108%,115%,99.3%,110%,89.7%,123%
CCOC(=O)c1cc2cccc(OC)c2oc1=O,106%,88.6%,110%,111%,105%,101%,108%,113%
NC(N)=Nc1cc2ccccc2c2ccccc12,88.1%,81.2%,84.8%,76.6%,81%,65.9%,95.4%,81%

Compound,growth (T-47D breast),growth (BT-549 breast),growth (MDA-MB-435 melanoma),growth (SW-620 colon),growth (MCF7 breast),growth (HCT-116 colon),growth (HCC-2998 colon),growth (KM12 colon)
CC1=CC(=O)c2ccccc2C1=O,98.7%,116%,107%,106%,100%,104%,108%,104%
O=C(/C(=N/O)c1ccccc1)c1ccccc1,90.2%,98%,108%,107%,87.9%,98%,107%,107%
Cc1cc(N)ccc1-c1ccc(N)cc1C,98.1%,92.3%,102%,101%,104%,105%,88.4%,99.7%
CC(CN1CCCCC1)NC(=O)c1scnc1-c1ccccc1 (stereo not drawn),98.7%,101%,101%,106%,103%,93.8%,96.8%,106%
O=C(O)C(c1ccccc1)C(O)c1ccccc1 (stereo not drawn),94.4%,110%,105%,106%,95.3%,105%,97.9%,108%
Cc1cccc(C(=O)N(C(C)C)C(C)C)c1,83.9%,105%,106%,96.4%,98.9%,94.7%,109%,104%
COC(=O)Nc1nc2ccc(C(=O)c3ccc(F)cc3)cc2[nH]1,112%,32%,-60.2% (active),24.8%,15.6%,14.2%,16.1%,-4.55% (active)
O=C(O)CCCC(=O)O,128%,118%,107%,93.1%,101%,100%,103%,92.4%
CCNc1nc2c(cnn2C)c(=O)[nH]1,92.5%,102%,106%,97.9%,100%,99.2%,105%,108%
N#CCc1ccc([N+](=O)[O-])cc1,98.6%,102%,114%,94.5%,89.8%,109%,101%,109%
Nc1ccc(N=Nc2ccc(S(=O)(=O)O)cc2)c2ccccc12,57.3%,102%,98.6%,88.7%,91.4%,89%,88.3%,99.2%
Cc1cc(C(O)(c2ccc(Nc3ccccc3)cc2)c2ccc(Nc3ccc(S(=O)(=O)O)cc3)cc2)ccc1N (stereo not drawn),-5.86% (active),22.6%,-67.4% (active),-32.6% (active),-3.23% (active),6.56% (active),-20.5% (active),4.39% (active)
N#C/C(=C\c1cc(O)c(O)c(O)c1)C(N)=O,110%,96.5%,89.4%,116%,100%,92.8%,98.3%,103%
CCCCC/C=N/Nc1nc(C)cc(=O)[nH]1,103%,109%,95.7%,104%,92.9%,101%,98.8%,106%
CC1(C)Nc2cccc3c(N=Nc4ccc(N=Nc5ccccc5)c5ccccc45)ccc(c23)N1,76.7%,124%,109%,89.4%,79.4%,70.5%,93.2%,106%
CCC/C=C(/C(C)=O)C(=O)OCC,107%,112%,108%,106%,114%,109%,7.66% (active),102%
CC(=Nc1ccccc1)C1=C(O)C(Cc2cccc(F)c2)NC1=O (stereo not drawn),72.6%,-20.2% (active),-46.2% (active),26.8%,20.9%,7.22% (active),26.9%,-3.04% (active)
CC1(C)OC(=O)C(c2ccsc2)C(=O)O1,90.4%,124%,101%,108%,104%,92.1%,107%,102%
Sc1ccc(Nc2c3ccccc3nc3ccccc23)cc1,38%,94.6%,92.8%,61.3%,71.7%,96.4%,68.9%,65.5%
O=C(Cc1ccc(OCc2ccccc2)cc1)NCc1ccc2c(c1)OCO2,86.2%,56.1%,-42.4% (active),28.1%,44.5%,40.4%,77.2%,33.1%
CCNCCCCNCCCCNCCCCNCCCCNCC,72.2%,123%,50.2%,68.3%,101%,92.6%,101%,62.1%
CC(=O)Nc1ccc(NC(C)=O)c2c1C(=O)c1ccccc1C2=O,81.2%,36.4%,107%,91%,87.3%,79.3%,105%,94.5%
CCS(=O)(=O)c1cc(=O)[nH]c(=O)[nH]1,114%,115%,86.7%,112%,106%,104%,116%,107%
